# Screening data (PubChem BioAssay)
# Shiga inhibitor = Shiga toxin inhibition | Vero cells, Shiga toxin protein synthesis inhibition reporter | inhibition, % at 38.7 µM | 290,000 compounds, 9.2% hits | AID 2315; in the data active = inhibition mostly above about 28%, no sharp cut-off; inactive = mostly below about 43%; also: 0% is about no effect
# AmpC inh no detg = inhibitors of E. coli AmpC beta-lactamase without detergent; P00811; 330,000 compounds, 0.52% hits; AmpC nitrocefin hydrolysis, absorbance 480 nm, 0.0001% Triton; Potency, µM (series often up to 57.1 µM), inactives show top-dose activity change, negative = inhibition, hits mostly inhibitors;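 also: potency is read from the fitted curve at half-maximal effect; plate controls were no compound for no effect and no enzyme for full effect; nearly all actives have a fitted effect of over 20% in size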
# Target sequence (P00811 whole entry, looked up): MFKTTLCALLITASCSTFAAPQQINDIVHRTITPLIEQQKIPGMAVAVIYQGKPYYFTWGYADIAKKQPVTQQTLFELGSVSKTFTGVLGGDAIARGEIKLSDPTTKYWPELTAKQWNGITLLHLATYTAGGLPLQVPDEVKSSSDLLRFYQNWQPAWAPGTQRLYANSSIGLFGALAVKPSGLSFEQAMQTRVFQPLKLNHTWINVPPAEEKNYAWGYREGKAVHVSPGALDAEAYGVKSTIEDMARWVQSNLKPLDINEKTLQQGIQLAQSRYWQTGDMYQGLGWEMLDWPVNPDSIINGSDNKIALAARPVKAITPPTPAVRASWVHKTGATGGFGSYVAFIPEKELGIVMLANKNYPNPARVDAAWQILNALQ
#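 20 mM phosphate pH 7.0 + 0.01% (detergent screen) or 0.0001% Triton X-100; 5.3 nM AmpC reagent; cpd preinc 15 min RT; nitrocefin (800 uM stock) to start; A480 q20 s × 4 min; Activity was normalised to no-enzyme and no-compound control wells.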
# SARS PLP yeast = SARS-CoV PLP inhibition in yeast; Potency, µM (series often up to 32.9 µM), for the others: at the highest dose activity, positive = growth rescue, hits mostly activators; 330,000 compounds, 0.19% hits; S. cerevisiae expressing SARS-CoV PLpro, growth rescue; calls by dose curve; also: potency is read from the fitted curve at half-maximal effect; 0% is about no effect; nearly all actives have a fitted effect of over 55% in size
# Cycloheximide cs = counter-screen hit for Shiga toxin inhibitors, cycloheximide. cell reporter, cycloheximide protein synthesis inhibition counterscreen. max response, %. 300,000 compounds, 12% hits. AID 2314; in the data active = max response mostly above about 13%, no sharp cut-off; inactive = mostly below about 14%; also: read at 38.3 µM for the half of the compounds with a filed dose; 0% is about no effect
# AMA1-RON2 inh = inhibitors of Plasmodium falciparum AMA1-RON2 interaction | AlphaScreen AMA1-biotinylated RON2 peptide binding | Potency, µM (top dose mostly 58.2 µM), for the others: top-dose activity change, negative = inhibition, usual class: inhibitors | 360,000 compounds, 0.2% hits;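 also: potency is read from the fitted curve at half-maximal effect; 0% = vehicle wells and -100% = peptide control; nearly all actives have a fitted effect of over 45% in size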
#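 AMA1 (3D7) with his tag at 25 nM final met compounds first, then biotinylated RON2 peptide at 25 nM; detection used donor plus acceptor beads, 10 µg/mL apiece, read by AlphaScreen after 30 min at room temperature.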
# AmpC detergent = inhibitors of E. coli AmpC beta-lactamase with detergent. AmpC hydrolysis of nitrocefin, absorbance 480 nm, 0.01% Triton. 370,000 compounds, 0.041% hits. AID 485294. P00811. Potency, µM (titrated, usually from 114 µM), for the others: top-dose activity change, negative = inhibition, hits mostly inhibitors;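 also: potency is read from the fitted curve at half-maximal effect; 0% = no-compound wells and -100% = no-enzyme wells; nearly all actives have a fitted effect of over 25% in size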
#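 20 mM phosphate pH 7.0 + 0.01% (detergent screen) or 0.0001% Triton X-100; 5.3 nM AmpC reagent; cpd preinc 15 min RT; nitrocefin (800 uM stock) to start; A480 q20 s × 4 min; Activity was normalised to no-enzyme and no-compound control wells.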
# * marks the source's active call; other numbers are inactive results; u = inconclusive; x = no result given; [ ] = another dose, or the depositor's remark. Many of the other results were omitted from the sample, so hits are more common in it than they were. Unless noted, calls follow the shape of the dose curve; as a rule, active = well fitted curve in the direction sought with a large enough effect; inconclusive = small, poorly fitted or top-dose-only effect, or another doubt; inactive = no such curve, though single readings can be large; an effect the other way counts as inactive or inconclusive.
SMILES,Shiga inhibitor,AmpC inh no detg,SARS PLP yeast,Cycloheximide cs,AMA1-RON2 inh,AmpC detergent
O=C(O)CCCCC1CCSS1 (stereo not drawn),3,16µM*,1%,-1,9%,50µM*
O=C(Nc1ccc(Cl)cn1)c1ccc(COCC(F)(F)C(F)F)o1,67*,u,-5%,18*,12%,3%
COc1ccc(/C=C/C(=O)OCC(=O)c2ccc(S(=O)(=O)N3CCCCC3)cc2)cc1OC,x,-33%,2%,x,-4%,-6%
c1ccc(CSc2nnc(-c3ccco3)o2)cc1,109*,-10%,-1%,49*,20%,2%
COc1ccc(CCN2CC(C(=O)OCC(=O)N(C)Cc3ccccc3)CC2=O)cc1OC (stereo not drawn),x,111%,x,x,-1%[11.6 µM],-6%
COc1cccc(C(=O)Nc2ccc(-n3nncc3C(C)(C)C)cc2)c1,64*,-25%,1%,21*,-3%,0%
CCC1(C)Cc2ccccc2-c2c1c(=O)n(Cc1ccccc1)c1nnnn21 (stereo not drawn),-16,-13%,12%,-3,-1%,u
Cc1cc(C)c(NC(=O)C2CC3CCC2C3)c(C)c1 (stereo not drawn),33,-14%,-1%,15*,14%,1%
Cc1cccc(C)c1NC(=O)C1CC2CCC1C2 (stereo not drawn),x,x,x,x,-1%,x
Cc1nc2ccccc2c(=O)n1/N=C/c1ccccc1F,105*,2%,4%,52*,-5%,-15%
CCCNc1ncnc2c1cnn2-c1ccc(OC)cc1,-11,-13%,4%,-2,x,2%
CCCCCCCC/C=C\CCCCCCCC(=O)OC[C@@H](COP(O)(O)=S)OC,-1,x,x,5,x,x
COc1cc(CC(=O)O)ccc1OCc1ccccc1,7,-17%,1%,2,-2%,1%
COc1ccc(S(=O)(=O)N(C)C2CCN(C)CC2)cc1,10,10µM*,15%,-4,1%,u
COc1ccc2c(c1)CCC1(C)CC(=O)C=C21 (stereo not drawn),x,x,x,x,0%,x
O=C(Nc1ccc(F)cc1F)NC1CC1,-10,-7%,-2%,-2,-4%,-6%
CCOC(=O)C1(CCc2ccccc2)CCN(Cc2ccccn2)CC1,8,43%,-1%,-1,6%,6%
O=C(NCCc1ccc(Cl)cc1)Nc1ccc(F)cc1,50,-16%,-2%,29*,5%,6%
COCC1CCCCN1C(=O)c1cccc(OC2CCN(S(C)(=O)=O)CC2)c1 (stereo not drawn),16,31%,0%,16*,29%,-4%
CN(C)S(=O)(=O)c1ccc(N2CCCC2)c(C(=O)Nc2nc(-c3ccc(F)c(F)c3)cs2)c1,32,-14%,-23%,28*,-15%,2%
Cc1cc(C(=O)NCCC(c2ccccc2)c2ccccc2)c(C)o1,40,-30%,-15%,26*,3%,2%
C/C(CC(=O)Nc1ccc(F)cc1)=N\NC(=O)c1ccccn1,24,-4%,-1%,18,54%,3%
Cc1cc(C)c2nc(NNC(=O)c3ccc(S(=O)(=O)N4CCCCC4)cc3)sc2c1,-10,-22%,u,7,43%,-3%
Cc1nc(CNC(=O)c2ccccc2OC2CCN(S(C)(=O)=O)CC2)cs1,15,0%,1%,12,-6%,3%
O=C(Nc1ccccc1)c1ccc2ccccc2n1,94*,-26%,-3%,49*,4%,3%
SMILES,Shiga inhibitor,AmpC inh no detg,SARS PLP yeast,Cycloheximide cs,AMA1-RON2 inh,AmpC detergent
O=c1[nH]c(=S)[nH]c(O)c1N=Nc1cccc(S(=O)(=O)N2CCOCC2)c1,4,-18%,-2%,5,9%,-14%
CCC1(C)NC(=O)N(CC(=O)Nc2cc(C)on2)C1=O (stereo not drawn),x,-15%,-4%,x,37%,x
C/C(=N\Nc1ccc([N+](=O)[O-])cc1)c1ccc(O)cc1,45*,-39%,-20%,37*,1%,u
Cc1ccc(CN2CC(=O)N3[C@H]4c5cc(Cl)ccc5OC[C@@H]4[C@H](c4ccccc4)[C@]3(C)C2=O)cc1,x,-4%,-10%,x,-5%,-3%
O=C1CN(O)C(c2ccccc2)=c2cc(Br)ccc2=N1,-14,-18%,-3%,-3,14%,u
COc1ccc(-c2csc(NC(=O)CSc3ccc(Br)cc3)n2)c(OC)c1,-20,35µM*,8%,-10,-16%,-1%
COc1ccc(NC(=O)Cn2nc(SC)c(S(=O)(=O)c3ccc(C)cc3)c2N)cc1OC,x,x,x,x,x,4%
Nn1c(SCC(=O)Nc2ccc3c(c2)OCCO3)nncc1=O,31*,-15%,25%,16*,49%,4%
O=[N+]([O-])c1ccc(C(O)CN=Cc2ccc(O)cc2O)cc1 (stereo not drawn),-2,13µM*,0%,-1,73%,-4%
C/C(=N/NC(=O)Cc1ccccc1)c1ccc(C)s1,-28,-35%,-6%,25*,8%,4%
O=C(COc1ccc(Cl)cc1Cl)NC(=S)Nc1ccccc1C(=O)O,35*,-16%,-1%,23*,x,3%
COc1ccc2nc(NC(=O)c3ccoc3C)sc2c1,38*,-24%,-13%,48*,-14%,u
Cc1cc(C)n2c(nc3ccccc32)c1C(=O)NN,18*,77%,-1%,45*,76%,-3%
O=S(=O)(c1ccc(O)cc1)c1ccc(O)cc1,-4,-21%,-1%,-3,7%,3%
CCCCCCN1C=CC(=C/C=C(\C#N)C(=O)OCC)C=C1,-23,-11%,-2%,4,-6%,5%
Cc1ccc(C(=O)NCC(=O)OCc2csc(-c3ccccc3)n2)cc1,70*,-1%,17%,36*,-1%,3%
Cc1cc(-n2c(C)cc(C(=O)COc3cccnc3[N+](=O)[O-])c2C)no1,x,-5%,0%,x,-4%,-6%
COc1cccc(N(C(=O)c2ccco2)C(C(=O)NC2CCCC2)c2ccc(N(C)C)cc2)c1 (stereo not drawn),17,-3%,u,20*,-5%,0%
Cc1ccc(C(=O)COC(=O)C(C)N2C(=O)C3C4C=CC(C4)C3C2=O)cc1 (stereo not drawn),22,-7%,-14%,7,-6%,4%
CCN(c1ccccc1)S(=O)(=O)c1cc(C(=O)Nc2cccc(Cl)c2)ccc1F,-15,-21%,-4%,13,5%,-1%
Cc1c(NS(=O)(=O)c2cccc(C(=O)NCc3ccco3)c2)c(=O)n(-c2ccccc2)n1C,x,x,x,x,-8%[11.6 µM],x
Cc1cc(C)nc(NS(=O)(=O)c2ccc(NC(=S)NC(=O)C3CCCC3)cc2)n1,-19,-52%,12%,-1,9%,u
O=C(COC(=O)c1ccccc1O)NCCC1=CCCCC1,90*,-5%,-4%,47*,3%,-10%
CC(C)(C)n1nc2c(c1NC(=O)c1ccc(F)c(F)c1)CS(=O)(=O)C2,27,-30%,4%,-3,-1%,1%
CCOc1ccc2nc(-c3cc(NC(C)=O)ccc3O)sc2c1,51,-50%,0%,35*,2%,0%
NC(=O)c1sc2nccc(Nc3ccccc3)c2c1N,49,u,-7%,15*,-1%,-11%
C/C(=N/NC(=O)c1sc(=S)n(C)c1C)c1ccccc1,-7,-20%,10%,1,-2%,-6%
